Source: PubChem (several laboratories)
MITF TRPM1 inh = MITF TRPM1 promoter inhibition in SK-MEL-5 cells. 330,000 compounds, 0.83% hits. SK-MEL-5 TRPM1 promoter luciferase, 24 h. inhibition, % at 12.5 µM;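 active = mean inhibition across replicates of 60% or more, whatever share of single replicates reaches that level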
ABHD5-PLIN5 inh = inhibitors of human ABHD5-perilipin-5 interaction; inhibition, % at 4 µM; AID 602281; 360,000 compounds, 0.78% hits; Split G. princeps luciferase complementation, luminescence, 4 h; Q00G26+Q8WTS1;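 active = inhibition above the mean inhibition across every tested compound plus 3 SD, cut at about 22% in these data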;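 also: 0% = DMSO only wells and the 100% control is not disclosed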
Peg3 prom inh-1 = reduces Peg3 promoter-driven luciferase expression in HeLa | 360,000 compounds, 1.7% hits | HeLa PEG-Prom luciferase reporter, luminescence, overnight | inhibition, % at 20 µM;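 active = inhibition of at least 50% at 20 µM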
CF NFkB inh = inhibitors of cystic fibrosis induced NF-kB; KKLEB NF-kB-GFP reporter, PAF-induced, GFP fluorescence overnight; inhibition, % at 5 µM; 360,000 compounds, 0.86% hits; AID 588850;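 active = at least 50% inhibition at 5 µM, scaled per plate between neutral and stimulator controls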;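 also: PAF is a Pseudomonas aeruginosa culture filtrate used as stimulus; plate controls were PAF-stimulated DMSO wells for no effect and unstimulated DMSO wells for full effect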
KKLEB cytotox = reduces viability of KKLEB cystic fibrosis airway cells; KKLEB CF airway cells viability, ATPlite luminescence, overnight; hits give low values; cells stimulated with P. aeruginosa culture filtrate; activity change (cytotoxicity), % at 5 µM; 360,000 compounds, 0.36% hits;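 active = corrected activity change at or below -50% at 5 µM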
HIF-2a block = blocks HIF-2a reporter activity. inhibition, % at 18.8 µM. 360,000 compounds, 0.72% hits. 786-0 RCC cells HIF-2a reporter, luciferase luminescence, overnight;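 active = inhibition of the luminescence signal of 40% or more relative to plate controls, in a single-dose primary screen at 18.75 µM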
Peg3 prom inh-2 = Peg3 promoter inhibition confirmation | shares compounds with Peg3 prom inh-1 | HeLa PEG-Prom luciferase reporter, luminescence, overnight | inhibition, % at 20 µM | 1,300 compounds, 84% hits;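 active = at 20 µM dose, 40% or more inhibition averaged across four replicates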
CF NFkB conf = confirmation of cystic fibrosis induced NF-kB inhibitors | shares compounds with CF NFkB inh | KKLEB CF airway cells, PAF-induced NF-kB-GFP fluorescence, overnight | inhibition, % at 5 µM | 1,300 compounds, 64% hits | AID 602472; in the data active = inhibition above about 40%;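 also: stimulus PAF is a Pseudomonas aeruginosa filtrate and not platelet activating factor; plate controls were DMSO wells with stimulus for no effect and unstimulated DMSO wells for full effect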
ABHD5-PLIN5 conf = confirmation of human ABHD5-PLIN5 interaction inhibitors. shares compounds with ABHD5-PLIN5 inh. biochemical ABHD5-PLIN5 interaction, luminescence. inhibition, % at 4 µM. 2,200 compounds, 67% hits. AID 651612; in the data active = inhibition above about 23%;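 also: 0% = DMSO vehicle wells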
HNF4 split-luc = HNF4 split-luciferase signal hit, counter-screen; shares compounds with ABHD5-PLIN5 inh; HNF4 dimerization, luminescence, biochemical; inhibition, % at 4 µM; 2,200 compounds, 77% hits; AID 651674;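 active = mean inhibition across replicate wells exceeding the computed hit threshold, cut at about 13% in these data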;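 also: light from luciferase halves that rejoin when HNF4 fusion proteins dimerize; 0% = DMSO only wells and the 100% control is not given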
Mdm2 MdmX conf = confirmation of inhibitors of human Mdm2/MdmX interaction, set 2 | AID 504601 | 740 compounds, 99% hits | inhibition, % at 8 µM | SaOS-2 split-luciferase Mdm2/MdmX complementation, luminescence | shares compounds with HIF-2a block;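 active = mean inhibition of the luminescence signal across two replicates at or above 26 percent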
HIF-2a conf = HIF-2a inhibition, single concentration confirmation; 1,800 compounds, 56% hits; shares compounds with HIF-2a block; 786-0 RCC cells, HIF-2a luciferase reporter luminescence, overnight; inhibition, % at 18.8 µM;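 active = mean inhibition across four replicates of at least 40 percent at the single tested concentration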
HIF-1a counter = counter-screen for HIF-2a inhibitors: HIF-1a inhibition in MiaPaCa-2 cells | shares compounds with HIF-2a block | MiaPaCa-2 HIF-1a luciferase reporter, desferoxamine, overnight | inhibition, % at 18.8 µM | 1,800 compounds, 72% hits | AID 651589;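 active = mean inhibition of the reporter signal across four replicates at the single tested dose of 50% or more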
* marks the source's active call; other numbers are inactive results; . = no result given. A selection: hits, their analogues and other compounds. The true share with any hit is near 3%.

SMILES	MITF TRPM1 inh	ABHD5-PLIN5 inh	Peg3 prom inh-1	CF NFkB inh	KKLEB cytotox	HIF-2a block	Peg3 prom inh-2	HIF-2a conf	HIF-1a counter	others
CC1=CC2OC3CC4OC(=O)C=CC=CC(C(C)O)OCC(O)C(C)CC(=O)OCC2(CC1O)C4(C)C31CO1 (stereo not given)	90*	2	96*	86*	-52*	76*	98*	73*	105*
CC=C(CC)C1(CCC)C(=O)NC(=S)NC1=O	-4	-8	4	-16	-3	7	.	.	.
CCOP(=O)(OCC)OCC	2	4	-10	-12	-1	3	.	.	.
O=P1(c2ccccc2)Nc2ccccc2N1c1ccccc1 (stereo not given)	3	2	-27	19	6	1	.	.	.
COC(=O)C1=C(c2ccc(OC(F)(F)F)cc2)C[C@@H]2CC[C@H]1N2C(=O)NCc1cc(C)oc1C(F)(F)F	10	6	12	27	-27	7	.	.	.
CC1=CC2/C=C(\C)CCC(O)C(O)/C=C/C(=O)C23C(=O)NC(CC(C)C)C3C1C (stereo not given)	97*	65*	108*	92*	-64*	93*	98*	99*	102*	ABHD5-PLIN5 conf=90*;HNF4 split-luc=103*;Mdm2 MdmX conf=103*
CCC1C2CC3C4N(C)c5ccccc5C45CC(C2C5O)N3C1O (stereo not given)	.	-3	3	1	-3	8	.	.	.
Cc1ccccc1CN1Cc2cnnn2-c2ccccc2C1C#N (stereo not given)	98*	74*	95*	38	-11	92*	98*	97*	107*	ABHD5-PLIN5 conf=96*;HNF4 split-luc=96*
C[C@@H]1O[C@@H](O[C@@H]2C=C3CCC4C(CC[C@]5(C)[C@@H](c6ccc(=O)oc6)CC[C@]45O)[C@@]3(C)CC2)[C@H](O)[C@H](O)[C@H]1O (stereo not given in full)	82*	3	95*	88*	-62*	90*	97*	43*	105*	Mdm2 MdmX conf=87*
CC(=O)OC(C)(C)/C=C/C(=O)C(C)(O)C1[C@H](O)C[C@@]2(C)C3CC=C4C(CC[C@@H](O)C4(C)C)[C@]3(CO)C(=O)C[C@]12C (stereo not given in full)	85*	7	84*	91*	-92*	72*	87*	73*	105*
CCCCn1nnnc1C(C1CC1)N1CCC(n2c(=O)[nH]c3ccccc32)CC1 (stereo not given)	.	2	44	7	-5	-10	.	.	.
O=C1NC(=S)NC(=O)C1=Cc1cccn1-c1ccc(O)cc1	94*	24*	71*	26	2	56*	49*	.	.	ABHD5-PLIN5 conf=91*;HNF4 split-luc=95*
CC(C)[C@H]1C(=O)O[C@H](C(C)C)C(=O)N(C)[C@@H](C(C)C)C(=O)O[C@H](C(C)C)C(=O)N(C)[C@@H](C(C)C)C(=O)O[C@H](C(C)C)C(=O)N1C	78*	-5	33	33	1	-63	.	.	.	Mdm2 MdmX conf=94*
